Assay results as given in PubChem BioAssay AID1159580 (chemical genetic matrix, 2015).
“And” between values parts separate entries of the source, which are not always exact repeats. Identical values can stand only once. Screen size: about 5,500 compounds; about 2,000 (36%) were called active. Another 18% or so got no clear call; they are omitted. Rule as the data show it: active = normalized growth mostly below about 0.91 (no sharp cut-off); inconclusive = no clear call, values can overlap the other calls; inactive = mostly above about 0.92. The list shows a part of the results.

Assay: chemical genetic growth profiling, strain panel (AID 1159580);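 also: tested at 20 µM; growth read once vehicle control cultures reached saturation at 30 °C; 1 = growth at the plate median or of vehicle wells; lower values mean less growth of the strain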
Settings: S. cerevisiae deletion strains, growth OD

Measured: normalized growth

C[C@H](CCC(=O)O)[C@H]1CCC2C3C(=O)CC4CC(=O)CC[C@]4(C)C3CC(=O)[C@@]21C (some centres not stated)
inactive: locus YAL021C, strain ccr4, stronger effect = lower value 0.908 | locus YAL026C, strain drs2, stronger effect = lower value 0.99 | locus YAL030W, strain snc1, stronger effect = lower value 0.963 | locus YBL061C, strain skt5, stronger effect = lower value 0.99 | locus YBR009C, strain hhf1, stronger effect = lower value 0.992 | locus YBR021W, strain FUR4, stronger effect = lower value 1.01 | locus YBR023C, strain chs3, stronger effect = lower value 0.987 | locus YBR171W, strain sec66, stronger effect = lower value 0.956 | locus YBR229C, strain ROT2, stronger effect = lower value 1.01 | locus YBR231C, strain swc5, stronger effect = lower value 0.967 | locus YBR279W, strain paf1, stronger effect = lower value 0.994 | locus YCL011C, strain gbp2, stronger effect = lower value 0.991 | locus YCL016C, strain dcc1, stronger effect = lower value 1.02 | locus YCL029C, strain bik1, stronger effect = lower value 1.01 | locus YCL061C, strain MRC1, stronger effect = lower value 0.972 | locus YCL069W, strain vba3, stronger effect = lower value 0.978 | locus YCR088W, strain abp1, stronger effect = lower value 0.987 | locus YDL005C, strain med2, stronger effect = lower value 0.952 | locus YDL035C, strain GPR1, stronger effect = lower value 1.02 | locus YDL040C, strain nat1, stronger effect = lower value 0.976 | locus YDL074C, strain BRE1, stronger effect = lower value 1 | locus YDL101C, strain DUN1, stronger effect = lower value 1.01 | locus YDL134C, strain PPH21, stronger effect = lower value 1.02 | locus YDL185W, strain tfp1, stronger effect = lower value 1.01 | locus YDL192W, strain arf1, stronger effect = lower value 1 | locus YDR001C, strain nth1, stronger effect = lower value 0.969 | locus YDR069C, strain doa4, stronger effect = lower value 0.951 | locus YDR101C, strain arx1, stronger effect = lower value 1.02 | locus YDR137W, strain rgp1, stronger effect = lower value 0.999 | locus YDR159W, strain sac3, stronger effect = lower value 0.937 | locus YDR162C, strain NBP2, stronger effect = lower value 1.02 | locus YDR195W, strain ref2 0.937 | locus YDR297W, strain sur2, stronger effect = lower value 0.981 | locus YDR318W, strain mcm21, stronger effect = lower value 1 | locus YDR334W, strain swr1, stronger effect = lower value 0.957 | locus YDR335W, strain msn5, stronger effect = lower value 0.978 | locus YDR388W, stronger effect = lower value 1 | locus YDR392W, strain spt3, stronger effect = lower value 1.06 | locus YDR502C, strain sam2, stronger effect = lower value 0.998 | locus YEL003W, strain gim4, stronger effect = lower value 0.979 | locus YEL037C, strain rad23, stronger effect = lower value 0.983 | locus YEL061C, strain CIN8 (second series), stronger effect = lower value 0.962 | locus YEL061C, strain CIN8, stronger effect = lower value 1.01 | locus YER015W, strain faa2, stronger effect = lower value 0.991 | locus YER016W, strain bim1, stronger effect = lower value 1.04 | locus YER110C, stronger effect = lower value 1.01 | locus YER111C, strain swi4, stronger effect = lower value 0.974 | locus YER155C, strain BEM2 (second series), stronger effect = lower value 0.961 | locus YER155C, strain BEM2, stronger effect = lower value 1 | locus YER167W, strain BCK2, stronger effect = lower value 1.01 | locus YFR010W, strain ubp6, stronger effect = lower value 0.965 | locus YGL078C, strain dbp3, stronger effect = lower value 1.01 | locus YGL086W, strain mad1, stronger effect = lower value 1.01 | locus YGL167C, strain pmr1, stronger effect = lower value 0.947 | locus YGL173C, strain kem1, stronger effect = lower value 0.962 | locus YGL227W, strain vid30, stronger effect = lower value 0.97 | locus YGL240W, strain doc1, stronger effect = lower value 0.948 | locus YGL248W, strain PDE1, stronger effect = lower value 1 | locus YGL253W, strain hxk2, stronger effect = lower value 1 | locus YGR135W, strain pre9, stronger effect = lower value 0.994 | locus YGR252W, strain gcn5, stronger effect = lower value 0.972 | locus YHR013C, strain ard1, stronger effect = lower value 1 | locus YHR027C, strain rpn1, stronger effect = lower value 0.988 | locus YHR030C, strain SLT2, stronger effect = lower value 1.01 and 1.03 | locus YHR079C, strain IRE1 (second series), stronger effect = lower value 0.997 | locus YHR079C, strain IRE1, stronger effect = lower value 1 | locus YHR094C, strain hxt1, stronger effect = lower value 1.01 | locus YHR129C, strain ARP1, stronger effect = lower value 1.01 | locus YHR142W, strain chs7, stronger effect = lower value 0.957 | locus YHR200W, strain rpn10, stronger effect = lower value 1 | locus YIL066C, strain RNR3, stronger effect = lower value 1.02 | locus YIL073C, strain SPO22, stronger effect = lower value 1.01 | locus YIL125W, strain kgd1, stronger effect = lower value 1.01 | locus YIR030C, strain dcg1, stronger effect = lower value 1.01 | locus YJL092W, strain hpr5, stronger effect = lower value 0.971 | locus YJL095W, strain BCK1 (second series), stronger effect = lower value 0.969 | locus YJL095W, strain BCK1, stronger effect = lower value 1 and 1.02 | locus YJL115W, strain asf1, stronger effect = lower value 0.978 | locus YJL129C, strain trk1, stronger effect = lower value 0.962 | locus YJL134W, strain LCB3, stronger effect = lower value 1.01 | locus YJL154C, strain vps35, stronger effect = lower value 0.958 | locus YJL164C, strain tpk1, stronger effect = lower value 1.01 | locus YJL166W, strain qcr8, stronger effect = lower value 0.916 | locus YJL168C, strain set2, stronger effect = lower value 1 | locus YJL187C, strain SWE1 (second series), stronger effect = lower value 1.01 | locus YJR043C, strain POL32, stronger effect = lower value 1.01 | locus YJR066W, strain TOR1, stronger effect = lower value 0.971 | locus YJR075W, strain HOC1, stronger effect = lower value 1.02 | locus YKL009W, strain mrt4, stronger effect = lower value 0.992 | locus YKL068W, stronger effect = lower value 1.01 | locus YKL085W, strain MDH1 (second series), stronger effect = lower value 1.02 | locus YKL085W, strain MDH1, stronger effect = lower value 1.02 | locus YKL160W, strain elf1, stronger effect = lower value 0.985 | locus YKR001C, strain vps1, stronger effect = lower value 1.01 | locus YKR026C, strain gcn3, stronger effect = lower value 0.972 | locus YLL001W, strain dnm1, stronger effect = lower value 0.923 | locus YLL026W, stronger effect = lower value 0.987 | locus YLL041C, strain sdh2, stronger effect = lower value 0.978 | locus YLR027C, strain aat2, stronger effect = lower value 0.993 | locus YLR039C, strain RIC1, stronger effect = lower value 0.955 | locus YLR058C, strain SHM2, stronger effect = lower value 1.01 | locus YLR102C, strain apc9, stronger effect = lower value 0.999 | locus YLR113W, strain HOG1, stronger effect = lower value 1.03 | locus YLR221C, strain rsa3, stronger effect = lower value 1.04 | locus YLR258W, strain gsy2, stronger effect = lower value 0.982 | locus YLR262C, strain YPT6 (second series), stronger effect = lower value 0.926 | locus YLR262C, strain YPT6, stronger effect = lower value 1.05 | locus YLR268W, strain sec22, stronger effect = lower value 1 | locus YLR320W, strain mms22, stronger effect = lower value 1 | locus YLR330W, strain CHS5, stronger effect = lower value 1.01 | locus YLR342W, strain FKS1 (second series), stronger effect = lower value 1 | locus YLR342W, strain FKS1, stronger effect = lower value 0.972 | locus YLR357W, strain rsc2, stronger effect = lower value 0.917 | locus YLR370C, strain arc18, stronger effect = lower value 0.987 | locus YLR371W, strain rom2, stronger effect = lower value 1 | locus YLR384C, strain iki3, stronger effect = lower value 0.976 | locus YLR418C, strain cdc73, stronger effect = lower value 0.981 | locus YML016C, strain PPZ1, stronger effect = lower value 1.01 | locus YML032C, strain rad52, stronger effect = lower value 0.994 | locus YML120C, strain ndi1, stronger effect = lower value 0.967 | locus YML124C, strain tub3, stronger effect = lower value 0.995 | locus YMR058W, strain fet3, stronger effect = lower value 0.976 | locus YMR078C, strain ctf18, stronger effect = lower value 1.01 | locus YMR125W, strain sto1, stronger effect = lower value 0.93 | locus YMR129W, stronger effect = lower value 0.993 | locus YMR205C, strain PFK2, stronger effect = lower value 0.953 | locus YMR223W, strain ubp8, stronger effect = lower value 1 | locus YMR307W, strain GAS1, stronger effect = lower value 1.05 | locus YNL067W, strain RPL9B, stronger effect = lower value 1.01 | locus YNL071W, strain lat1, stronger effect = lower value 0.975 | locus YNL153C, strain GIM3, stronger effect = lower value 0.996 | locus YNL183C, strain NPR1, stronger effect = lower value 0.982 | locus YNL209W, strain ssb2, stronger effect = lower value 0.99 | locus YNL233W, strain BNI4, stronger effect = lower value 1.01 | locus YNL248C, strain rpa49, stronger effect = lower value 1 | locus YNL250W, strain rad50, stronger effect = lower value 0.995 | locus YNL271C, strain bni1, stronger effect = lower value 0.996 | locus YNL298W, strain CLA4, stronger effect = lower value 1 | locus YNL307C, strain MCK1, stronger effect = lower value 1 | locus YNL322C, strain KRE1 (second series), stronger effect = lower value 0.975 | locus YNL322C, strain KRE1, stronger effect = lower value 1.02 | locus YNR049C, strain mso1, stronger effect = lower value 0.983 | locus YNR052C, strain pop2, stronger effect = lower value 1 | locus YOL012C, strain htz1 1.17 | locus YOL147C, strain pex11, stronger effect = lower value 1.01 | locus YOR001W, strain rrp6, stronger effect = lower value 0.965 | locus YOR061W, strain CKA2, stronger effect = lower value 1.01 | locus YOR069W, strain VPS5, stronger effect = lower value 1.01 | locus YOR070C, strain gyp1, stronger effect = lower value 0.995 | locus YOR080W, strain dia2, stronger effect = lower value 0.947 | locus YOR083W, strain WHI5, stronger effect = lower value 0.964 | locus YOR106W, strain vam3, stronger effect = lower value 0.924 | locus YOR136W, strain idh2, stronger effect = lower value 1 | locus YOR144C, strain elg1, stronger effect = lower value 1.01 | locus YOR184W, strain ser1, stronger effect = lower value 0.999 | locus YOR231W, strain MKK1, stronger effect = lower value 1.03 | locus YOR265W, strain rbl2, stronger effect = lower value 0.971 | locus YOR270C, strain vph1, stronger effect = lower value 0.988 | locus YOR290C, strain snf2, stronger effect = lower value 1.02 | locus YOR316C, strain cot1, stronger effect = lower value 1.01 | locus YPL051W, strain arl3, stronger effect = lower value 1.02 | locus YPL055C, strain LGE1, stronger effect = lower value 1.02 | locus YPL078C, strain atp4, stronger effect = lower value 0.929 | locus YPL106C, strain sse1, stronger effect = lower value 0.94 | locus YPL240C, strain hsp82, stronger effect = lower value 0.989 | locus YPL256C, strain CLN2, stronger effect = lower value 1.04 | locus YPR119W, strain clb2, stronger effect = lower value 1.01 | locus YPR141C, strain kar3, stronger effect = lower value 1.01 | locus YPR163C, strain tif3, stronger effect = lower value 1 | locus YPR167C, strain met16, stronger effect = lower value 1 | strain wtn01, stronger effect = lower value 0.988
active: locus YMR231W, strain pep5, stronger effect = lower value 0.906
